Sampled rows, rich in hits. Any-hit rate of the full collection: about 1.4%.
Mtb MenB inh = inhibitors of Mycobacterium tuberculosis MenB enzyme; MenB enzyme assay, absorbance read-out; AID 540299; inhibition, % (test concentration not listed); 0.43% of 100,000 active; in the data active means inhibition above about 21%, passing the limit was not always enough
AID504770 = growth inhibitors of E. coli YBA685 in a screen for V. cholerae RctB (chromosome II replication) inhibitors; E. coli YBA685 rctB-dependent plasmid, OD600 growth, 3 h; stronger effect = lower value; z-score (concentration not given with the values); 0.27% of 130,000 active; in the data active means z-score below about -2, passing the limit was not always enough
MbtI inh = blocks the Mycobacterium tuberculosis siderophore enzyme MbtI. purified MbtI enzyme, fluorescence intensity read-out. 0.89% of 100,000 active. P9WFX0. inhibition, % (test concentration not listed); in the data active means inhibition mostly above about 56%, no sharp cut-off; inactive means mostly below about 77%
Target sequence (P9WFX0 whole entry, looked up): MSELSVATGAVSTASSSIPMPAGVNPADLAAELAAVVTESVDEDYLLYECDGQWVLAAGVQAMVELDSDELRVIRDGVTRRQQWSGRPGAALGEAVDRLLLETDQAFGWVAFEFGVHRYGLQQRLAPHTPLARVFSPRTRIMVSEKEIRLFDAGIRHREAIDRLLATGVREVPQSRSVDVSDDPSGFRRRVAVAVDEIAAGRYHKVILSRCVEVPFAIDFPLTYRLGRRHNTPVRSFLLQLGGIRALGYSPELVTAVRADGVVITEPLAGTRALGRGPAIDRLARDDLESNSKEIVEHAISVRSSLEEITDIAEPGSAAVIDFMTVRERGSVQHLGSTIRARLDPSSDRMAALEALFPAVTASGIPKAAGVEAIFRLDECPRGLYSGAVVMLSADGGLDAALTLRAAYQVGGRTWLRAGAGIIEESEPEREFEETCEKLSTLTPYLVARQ
PV pol inh = poliovirus RNA polymerase inhibition. poliovirus polymerase elongation, fluorescence polarization; stronger effect = lower value. P03300. % elongation, % (compound at 16.7 µg/mL). 0.66% of 150,000 active; in the data active means % elongation below about 90%
* = called active by the depositor; x = no result shown.

SMILES	Mtb MenB inh	AID504770	MbtI inh	PV pol inh
CCOC(=O)c1sc(NC(=O)c2ccccc2)c(SC#N)c1C	x	-0.2	x	x
O=C(Nc1ccc(N2CCOCC2)c2nonc12)c1ccco1	-3	1.4	1	99
CC1Sc2nnc(C(C)(C)C)n2N=C1c1ccc(Cl)cc1 (stereo unspecified)	-1	1.4	92	76*
N=C1/C(=C2\NC(c3ccc(Br)cc3)=CS2)CC(=O)N1C1CC1	-31	-0.4	91*	113
O=C(/C=C/c1ccccc1)Oc1ccccc1	-11	2.2	5	104
O=C1C=CC(=O)c2c(Cl)ccc(Cl)c21	-23	-2*	92	101
Cc1cnc(C(=O)N(CC(=O)Nc2cccc(C)c2C)CC2CCCO2)cn1 (stereo unspecified)	-11	0.15	-5	101
CCCCNC(=O)Sc1ccc2ccccc2c1	-8	0.5	51	84*
CN(c1ccc(-c2csc(-c3cccs3)n2)cc1)S(C)(=O)=O	-18	-0.25	39	88*
Cc1ccc(Nc2n[nH]c(=O)c3ccccc23)cc1C	11	-0.65	18	98
COc1ccc(C(=O)Nc2nc3c(s2)Cc2cc(OC)ccc2-3)cc1	x	x	x	67*
O=C(C1=C(O)c2ccccc2S(=O)(=O)N1)c1ccc(Cl)s1	-30	0.05	2	96
O=C(O)CC1(O)c2ccccc2C(=O)N1Cc1ccccc1 (stereo unspecified)	-37	1.6	x	90*
COc1ccccc1NC(=O)COc1nsnc1N1CCOCC1	2	1	x	102
CCOC(=O)c1c(P(=O)(N2CCOCC2)N2CCOCC2)noc1N	41*	0.7	0	99
O=C(/C=C(\O)c1ccccc1)C(F)(F)C(F)F	-21	-3.5*	17	98
CN(C)c1ccc(/C=C/c2noc(-c3ccccc3O)n2)cc1	x	x	x	110
Cc1csc(Nc2ccc(Cl)cc2)n1	-13	-1.1	63*	98
O=C(O)c1ccc2[nH]c3c(c2c1)CSCC3	0	-0.3	x	84*
CC(C)(C)/C(O)=C/c1nc2cc(Cl)ccc2oc1=O	28	0.65	10	102
CC(C#N)N1CCN(C(c2ccccc2)c2ccccc2)CC1 (stereo unspecified)	-8	0.2	-6	103
O=C(O)c1ccc(Br)c(C(=O)O)c1	-8	-0.5	x	102
Brc1csc(CNCCc2ccco2)c1	8	-0.3	9	86*
CC(=O)Nc1ccc(S(=O)(=O)NCC2CCC(C(=O)O)CC2)cc1 (stereo unspecified)	8	1.9	10	101
CC(=O)Nc1ccc(S(=O)(=O)NCC2CCC(C(=O)N3CCC4(CC3)OCCO4)CC2)cc1 (stereo unspecified)	x	0.6	x	x
SMILES	Mtb MenB inh	AID504770	MbtI inh	PV pol inh
CC1=C(c2ccc(C(C)C)cc2)S(=O)(=O)N=C1N1CCC(C(=O)NCc2ccccc2)CC1	x	x	x	34*
CCn1c(C2CC2)n[nH]c1=S	-15	0.55	87*	x
CC(Oc1ccccc1F)c1nnc(SCC(=O)c2ccc[nH]2)o1 (stereo unspecified)	-20	-0.9	-7	104
Nc1cccc2c1C(=O)N(C(=O)/C=C/c1cccc(F)c1)C2=O	-36	0.3	12	82*
C=C(Br)Cn1c(C(C)C)nc2ccccc21	x	-0.3	x	x
O=C(NC(=S)Nc1nn[nH]n1)C1CCCCC1	-53	-0.25	14	x
CCC1CCCCN1C(=O)c1cc2ccccc2oc1=O (stereo unspecified)	-8	-0.85	x	59*
Fc1ccc(NC(=S)N2CCCCC2)cc1	-7	-0.1	-2	100
Cn1c(=O)c(C(=O)N2CCN(Cc3ccccc3)CC2)cc2cccnc21	-16	-0.3	7	106
CC1CCN(S(=O)(=O)c2ccc(C(=O)NCCSCc3ccco3)cc2)CC1	-48	2.1	10	104
CNc1ccc(O)cc1	x	1.1	101*	59*
CC(=O)Nc1sc2c(c1CN(C)C)CCCC2	-13	-0.75	-6	107
CN1C(=O)Cc2ccccc2C1=O	-70	-1.1	15	38*
CN=C1c2c(C)c3cc(OC)ccc3n2CCN1C	8	0.5	-75	104
c1ccc(-c2cnc3n2CCCCC3)cc1	x	-0.8	-12	101
NC(=S)NCCc1ccccc1	-50	-0.25	83*	86*
CCOC(=O)CSc1nc(-c2ccccc2)ns1	-2	-0.05	52*	93
COCCOc1ccc(C(F)(F)F)cc1Nc1nc2ccccc2o1	-53	-0.4	18	87*
NC(=S)Cc1nc2n(n1)Cc1ccccc1-2	-16	1.8	77*	83*
Cc1cc2[nH]c(=O)c(=O)[nH]c2cc1S(=O)(=O)NC1CCCC1	-17	-0.9	92	105
CCCN(CCC)C1=CC(=O)C(C)=C(C)C1=O	-34	0	-26	86*
CCn1cc(C(=O)NCC(C)C)c(=O)c2cc(F)c(N3CCN(C(=O)c4ccco4)CC3)cc21	3	-0.3	25	101
CCN1CCCc2cc(O)ccc21	x	0.15	98*	x
O=C1C(Sc2ccccc2)=C/C(=N/S(=O)(=O)c2cccs2)c2ccccc21	-5	0.05	92	92
Nc1ccc(N2CCOCC2)c2nonc12	-140	0	18	85*
SMILES	Mtb MenB inh	AID504770	MbtI inh	PV pol inh
Cc1cccc(C(=O)NCc2n[nH]c(=S)n2-c2ccccc2)c1	2	1.6	58*	102
CC(C)CNCCCN1CCOCC1	36*	0.55	0	101
Cc1cccc(NC(=O)c2c(NC(=O)C(F)(F)F)sc3c2CCCCC3)c1	x	x	x	105
N#CCSc1nc2c(cc1C#N)CCCCC2	-71	2	78	103
O=C1c2ccccc2C(=O)c2c1oc1c3c(ccc21)OCN(CC1CCCO1)C3 (stereo unspecified)	-27	0.3	1	88*
CCOC(=O)Cc1nc2nc(C)c(Br)c(=O)n2[nH]1	x	-0.25	x	x
CCCn1c(SCC(=O)c2ccc3c(c2)OCCO3)nnc1-c1ccco1	-23	-3.8*	7	100
Fc1ccc(C=Nc2ccc(I)cc2)cc1	9	-0.7	x	100
CC(On1nnc2ccccc21)C(=O)Nc1ccc(Cl)cc1Cl (stereo unspecified)	-12	-0.2	2	99
S=C(c1c[nH]c2ccccc12)N1CCCCC1	-21	-0.2	79*	105
CN(C)CCSc1nc2ccccc2c(=O)n1-c1ccccc1	-3	0.55	x	107
CCn1cc2c(n1)-c1c(oc(C(=O)Nc3ccc(Cl)cc3)c1C)CC2	10	0.05	10	88*
Cc1ccc2oc(=O)n(CC(=O)C(C)(C)C)c2c1	x	-2.1*	x	x
